Screens as filed in PubChem.
Most compounds without a hit are left out; they make up all but 9.1% or so of the library.
mHtt clearance = mutant huntingtin protein clearance | HeLa Exon1htt(103Q)mCFP, aggregate imaging; zero = plate's median compound well | inhibition, % at 1.5 µM | actives 0.42% (n = 47,000) | AID 853;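 active means inhibition of aggregate fluorescence above about 70%, also judged a hit by eye on the cell image, limit read from the data, passing the limit was not always enough; inconclusive means no rule stated for this call; inactive means not judged a hit on image review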;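 further: cells exposed to compound for three days before fixation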
M1 antagonist = M1 muscarinic receptor (rat) antagonism | B-score at 10 µM | CHO-M1 cells, Fluo-4 calcium, ACh EC80 antagonist mode; hits give low values | P08482 | actives 3.4% (n = 64,000);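 active means calcium fluorescence response, raw or row-and-column corrected B-score, differing from the plate sample mean either way at a set confidence level, mostly lower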
Target sequence (P08482 whole entry, looked up): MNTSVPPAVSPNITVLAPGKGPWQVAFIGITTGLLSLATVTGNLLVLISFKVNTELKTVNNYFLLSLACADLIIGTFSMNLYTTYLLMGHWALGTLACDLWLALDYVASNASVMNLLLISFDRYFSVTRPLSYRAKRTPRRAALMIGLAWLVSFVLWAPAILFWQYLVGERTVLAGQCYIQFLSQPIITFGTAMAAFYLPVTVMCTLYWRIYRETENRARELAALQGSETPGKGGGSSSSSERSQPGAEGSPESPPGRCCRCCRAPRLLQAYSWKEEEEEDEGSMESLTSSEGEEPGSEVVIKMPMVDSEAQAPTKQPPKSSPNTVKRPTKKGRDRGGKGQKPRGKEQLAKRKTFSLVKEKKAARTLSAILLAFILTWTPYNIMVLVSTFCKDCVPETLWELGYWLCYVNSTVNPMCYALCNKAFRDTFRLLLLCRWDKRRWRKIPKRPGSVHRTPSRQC
M1 agonist = agonists of M1 muscarinic receptor; CHO-M1 cells, Fluo-4 calcium fluorescence, agonist mode; hits give high values; B-score at 10 µM; actives 3% (n = 64,000); AID 626;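 active means fluorescence rise, raw or as B-score row- and column-corrected plate score, outside the 99.7% band of its plate's samples, either direction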
D1 mod = D1 dopamine receptor (human) allosteric modulation. HEK293 D1, CRE-luciferase, dopamine EC30 potentiation; actives deviate in either direction. P21728. actives 5.9% (n = 58,000). B-score at 10 µM;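 active means luminescence count or its row- and column-corrected plate score outside the 99.7% band of the plate's sample wells, on either side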
D1 PAM confirm = D1 receptor (human) allosteric modulation, confirmed | HEK293 D1 CRE-luciferase, dopamine EC30 potentiation; hits give high values | luminescence at 10 µM | actives 88% (n = 2,200) | shares compounds with D1 mod;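 active means luminescence in either of two replicates above the same-plate mean plus 3 SD of the low-dose dopamine control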
D1 no dopamine = activates D1 CRE-luciferase signal without dopamine present | shares compounds with D1 mod | actives 0.8% (n = 1,900) | HEK293 D1 CRE-luciferase, luminescence, no dopamine; hits give high values | luminescence at 10 µM; in the data active means luminescence above about 3900
Isoprot counter = isoproterenol response counter-screen activity for D1 modulators. actives 63% (n = 2,200). shares compounds with D1 mod. AID 647. HEK293 D1 CRE-luciferase, isoproterenol EC30 counter-screen; hits give high values. luminescence at 10 µM;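 active means luminescence in either replicate above plate mean of wells with a partly effective reference agonist dose plus 3 SD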;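 further: isoproterenol raises cAMP through native beta-adrenoceptor Gs so signal bypasses D1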
The depositor's hits bear a star; ? = inconclusive; · = not tested or not shown.

SMILES | mHtt clearance | M1 antagonist | M1 agonist | D1 mod | D1 PAM confirm | D1 no dopamine | Isoprot counter
FC(F)(F)C(F)(F)C(F)(F)c1nnc2ccc(N3CCOCC3)nn12 | · | 0.82 | 1 | 11* | 18088* | 1648 | 3420*
CCCCCCC(=O)c1c(C)[nH]c(C(=O)OCC)c1C | · | -0.57 | -0.43 | 0.48 | · | · | ·
CCOC(=O)Cc1nnc(NC(=O)c2ccccc2OCC)s1 | · | 0.43 | -2.7 | 2.7* | 8096* | 1648 | 3560*
CCn1cc(C(=O)OCC(=O)OC2CC(C)CCC2C(C)C)c(=O)c2ccc(C)nc21 (configuration not stated) | · | -0.15 | -0.44 | 6.4* | 9780* | 1408 | 3792
Cc1cc(NC(=O)COC(=O)C(Nc2ccc(C(F)(F)F)cc2Cl)C(C)C)no1 (configuration not stated) | · | -0.49 | -0.075 | 0.041 | · | · | ·
COc1ccc(C(=O)CSc2nnnn2Cc2ccccc2)cc1 | -6 | -0.21 | -0.17 | 0.92 | · | · | ·
O=c1c2ccccc2nc(SCc2cn3ccsc3n2)n1-c1ccc(F)cc1 | 6 | 0.72 | -0.49 | 8.2* | 10696* | 1584 | 4168*
CCOC(=O)c1[nH]c(COC(=O)C2CC(=O)N(Cc3ccccc3)C2)c(C(=O)OCC)c1C (configuration not stated) | -19 | 0.47 | -0.56 | 2.9* | 4948 | 1448 | 2652
N#Cc1c2c(c(NCCN3CCOCC3)n3c1nc1ccccc13)CCCC2 | -32 | -0.0093 | 2 | 3.5* | 15848* | 1800 | 11096*
CC1=CCC2C(=O)N(c3ccc(C(=O)N4CCCCCC4)cc3)C(=O)C2C1 (configuration not stated) | -42 | · | · | · | · | · | ·
c1ccc(Cc2nnc3sc(-c4ccc5c(c4)OCCO5)nn23)cc1 | · | -0.43 | -0.48 | 6.9* | 12856* | 1704 | 4732*
CCc1noc2c1/C(=N\O)CC(c1ccccc1)C2 (configuration not stated) | -68 | -0.056 | 0.19 | 17* | 25792* | 1744 | 3700*
CCOC(=O)C1CCCN(C(=O)CNC(=O)Cn2ccc3ccccc3c2=O)C1 (configuration not stated) | · | 0.93 | 0.45 | 0.36 | · | · | ·
CC(=NCc1ccco1)c1c(O)n(C2CCCCC2)c(=O)[nH]c1=O | 17 | -0.054 | 0.16 | 11* | 14172* | 1048 | 3684*
COC(=O)C1=C(C)NC(=O)CC1c1cc(Br)ccc1F (configuration not stated) | -4 | -0.37 | 0 | -0.2 | · | · | ·
Nc1nc(SCC(=O)NC2CCCCCC2)[nH]c(=O)c1-c1ccccc1 | 0 | · | · | · | · | · | ·
Cc1nc(N2CCC(C(N)=O)CC2)c2nnn(Cc3ccccc3)c2n1 | · | 0.21 | 0.00021 | 3.2* | 6740* | 1504 | 2880
CC(C)(C)NS(=O)(=O)c1ccc(CCC(=O)N2CCCCC2)cc1 | · | -0.25 | -0.081 | -0.49 | · | · | ·
COC(=O)c1cccc(COC(=O)c2ccc(CS(=O)(=O)c3ccc(C)cc3)cc2)c1 | -4 | · | · | · | · | · | ·
CCCN1Cc2cccc(C(=O)NC3CCCC3)c2C1=O | · | 0.61 | -0.15 | 12* | 16648* | 1612 | 4220*
CCn1c(N2CCN(CC(=O)c3c(C)n(C)c4ccccc34)CC2)nc2c1c(=O)[nH]c(=O)n2C | 41 | -1.6 | -0.028 | 3.5* | 8636* | 1416 | 4064*
CCOC(=O)c1cnc2c(C(=O)OC)cccc2c1NCc1ccco1 | 5 | -1.3 | -0.92 | 3.4 | · | · | ·
COc1ccccc1C1=Nn2c(nnc2C2CCCCC2)SC1 | -64 | 0.13 | 0.3 | 11* | 20508* | 1724 | 6996*
Cc1cc(C)n(C(=O)CNC(=O)COc2ccccc2)n1 | · | 0.52 | 0.095 | -0.66 | · | · | ·
CCc1ccc(C2C(C#N)=C(N)SC(N)=C2C#N)s1 | · | -0.86 | 1.3 | 7.3* | 8708* | 1568 | 3044*
SMILES | mHtt clearance | M1 antagonist | M1 agonist | D1 mod | D1 PAM confirm | D1 no dopamine | Isoprot counter
CCS(=O)(=O)n1nc(-c2ccc(Cl)cc2)nc1N | · | -0.07 | 0.4 | 5* | 8932* | 1784 | 3060*
O=C(NCCC1=CCCCC1)C1CCN(S(=O)(=O)c2cccc3cccnc23)CC1 | -102 | 0.31 | 2.6 | 1.5 | · | · | ·
COCCn1c(=O)c2c3c(sc2n(CC(N)=O)c1=O)CCCC3 | -13 | -0.5 | -0.016 | 0.3 | · | · | ·
COc1cccc(-n2c(C)nc3c(cnn3-c3ccc(C)cc3)c2=O)c1 | · | -0.13 | 0.29 | 0.082 | · | · | ·
C=CCn1c(COc2ccccc2)nnc1SCC(=O)C(C)(C)C | -18 | 0.4 | 0.067 | 0.5 | · | · | ·
CCC(Sc1nc2n[nH]c(C)c2c(=N)n1-c1cccc(Cl)c1)C(=O)NCCOC (configuration not stated) | 27 | -0.54 | -0.75 | 5.1* | 11752* | 1764 | 4236*
CCC(=O)Nc1cccc(NC(=O)c2cc3ccccc3o2)c1 | 5 | 0.063 | 1.2 | 5.1* | 3904* | 1572 | 2236
N#Cc1sc2nc3c(c(-c4ccco4)c2c1N)CCCC3 | 16 | 0.2 | -0.79 | 9.6* | 12060* | 1392 | 4060*
Cc1ccc2nc(Nc3ccccc3)c(/C=N/O)c(=O)n2c1 | · | 1.1 | -0.74 | 10* | 17088* | 1488 | 3560*
CSc1cccc(NC(=O)C(C)NS(=O)(=O)c2ccc(F)cc2)c1 (configuration not stated) | -69 | · | · | · | · | · | ·
COc1ccc(Br)cc1C(=O)Nc1cc(C)cc(C)c1 | -44 | · | · | · | · | · | ·
Cc1ccc(C)n1-n1c(C)nc2scc(-c3cccs3)c2c1=O | · | -0.72 | -0.075 | 1.9 | · | · | ·
c1ccc(Cc2nnc3n2CCCCC3)cc1 | -35 | -0.11 | -0.51 | -0.082 | · | · | ·
CC(C)NC(=O)COc1ncnc2sccc12 | 42 | · | · | · | · | · | ·
Cc1ccc(-c2nnn(CCC(=O)NC3CCCC3)n2)cc1 | · | -0.35 | 0.11 | -1.5 | · | · | ·
COc1ccc(N)cc1C#N | 12 | 0.12 | 0.85 | 0.5 | · | · | ·
CCOC(=O)c1[nH]cnc1C(=O)Nc1ccncc1 | -14 | 0.068 | 0.23 | 13* | 14788* | 1588 | 3840*
COc1ccc(Cn2nnc3c(=O)[nH]c(C4CCCN(C(=O)c5ccccc5)C4)nc32)cc1 (configuration not stated) | · | -0.052 | 0.32 | 4.3* | 10456* | 1612 | 3008
Cc1ccc(-c2csc3nnc(SCc4csc(C)n4)n23)cc1 | · | 0.15 | 0.094 | 9.3* | 22688* | 1908 | 5044*
O=S(=O)(NCCSc1ccccc1)c1cccs1 | 50 | -0.15 | 0.98 | 0.15 | · | · | ·
O=c1cc(-c2ccccc2)c2ccccc2[nH]1 | · | 0.14 | 2.1 | 10* | 12072* | 1476 | 3732*
O=C(NCc1cccnc1)c1cccc(Cl)c1 | -2 | 0.1 | 0.82 | -0.05 | · | · | ·
CCOc1ccc(NC2c3ccccc3C(=O)N2Cc2ccco2)cc1 (configuration not stated) | · | -0.17 | 0.13 | -0.11 | · | · | ·
Cc1ccc2cc3c(N)c(C(=O)N4CCOCC4)sc3nc2c1 | -70 | 0.18 | -1.3 | -2.4 | · | · | ·
COc1ccc(C2=NOC(C(=O)N3CCCCCC3)C2)cc1OC (configuration not stated) | · | 0.0038 | -1.4 | 0.42 | · | · | ·
